Data taken from PubChem BioAssay (NCI).
About 79,000 compounds went through this panel and 15% of them were active in at least one assay; those are over-represented in the sample as a whole. A number with no mark means an inactive call. Calls of active or inactive are those of the source. No stated cut-off is given here; in the data, active means growth inhibition above about 70%; inactive means the rest.

Key:
[1] = NCI Yeast Anticancer Drug Screen. Data for the rad50 strain (AID 155);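 further: 0% = growth of vehicle-only cultures of the same strain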; settings: S. cerevisiae rad50 strain growth inhibition, active compounds read high
Summary of the method: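 Readout: growth inhibition relative to vehicle-treated cultures. Compound exposure was carried out in a genetically defined yeast strain deficient in DNA damage repair.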

[2] = NCI Yeast Anticancer Drug Screen. Data for the mec2-1 strain (AID 157); settings: S. cerevisiae mec2-1 strain, active compounds read high
Summary of the method: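 mec2-1 yeast strain, carrying an alteration in DNA damage repair or cell cycle control, was exposed to compounds; growth inhibition was measured relative to vehicle-treated controls.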

[3] = NCI Yeast Anticancer Drug Screen. Data for the sgs1 mgt1 strain (AID 161);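 further: 0% = growth of cultures given vehicle only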; settings: S. cerevisiae sgs1 mgt1 strain, active compounds read high
Summary of the method: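 Yeast cells carrying a defined DNA-repair defect were exposed to test compounds. Growth inhibition was measured relative to vehicle-treated controls.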

[4] = NCI Yeast Anticancer Drug Screen. Data for the cln2 rad14 strain (AID 165);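 further: 0% = growth equal to vehicle treated cultures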; settings: S. cerevisiae cln2 rad14 strain, active compounds read high
Summary of the method: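 Yeast carrying cln2 and rad14 alterations (cell cycle control and DNA damage repair) were exposed to compounds. Growth inhibition was measured against vehicle-treated controls.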

[5] = NCI Yeast Anticancer Drug Screen. Data for the bub3 strain (AID 167); settings: S. cerevisiae bub3 mutant strain, active compounds read high
Summary of the method: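 Readout: yeast growth inhibition, expressed relative to vehicle-only wells. The test organism is a mutant strain from a panel with lesions in DNA repair or checkpoint genes.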

[6] = NCI Yeast Anticancer Drug Screen. Data for the mlh1 rad18 strain (AID 175); settings: S. cerevisiae mlh1 rad18 strain growth inhibition, active compounds read high
Summary of the method: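 Growth inhibition of the yeast strain was measured after compound exposure and expressed relative to vehicle-treated controls. The strain carries defined defects in DNA damage repair.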

[7] = at 5.0 µM (retest, dose inferred, filed as 0.5)
[8] = at 50.0 µM (retest, dose inferred, filed as 5.0)

| SMILES | growth inhibition [1, 7] | growth inhibition [1, 8] | growth inhibition ([1]; at 50.0 µM) | growth inhibition [2, 7] | growth inhibition [2, 8] | growth inhibition ([2]; at 50.0 µM) | growth inhibition [3, 7] | growth inhibition [3, 8] | growth inhibition ([3]; at 50.0 µM) | growth inhibition [4, 7] | growth inhibition [4, 8] | growth inhibition ([4]; at 50.0 µM) | growth inhibition [5, 7] | growth inhibition [5, 8] | growth inhibition ([5]; at 50.0 µM) | growth inhibition [6, 7] | growth inhibition [6, 8] | growth inhibition ([6]; at 50.0 µM) |
| --- | --- | --- | --- | --- | --- | --- | --- | --- | --- | --- | --- | --- | --- | --- | --- | --- | --- | --- |
| COc1cc2c(cc1OC)-c1nc(N)sc1CC2 | 2% | -4% | 86.8% (active) | -2% | -1% | 85.5% (active) | 2% | -23% | 81.8% (active) | -4% | 4% | 85.7% (active) | -2% | -4% | 85.8% (active) | -1% | 7% | 88.3% (active) |
| CC(=O)OC1C(OC(C)=O)C2C(C)CC3OC(=O)C(C)C3CC2(C)C1OC(C)=O (stereo not given) | -7% | 71% (active) | 78.2% (active) | 2% | 82% (active) | 77.2% (active) | -6% | 69% | 73.6% (active) | 34% | 46% | 32.4% | 9% | 80% (active) | 67% | -18% | 81% (active) | 72.7% (active) |
| COC(=O)C1(Cc2ccc3c(c2)CCC3)Cc2ccccc2C1O (stereo not given) | -3% | 99% (active) | 76.5% (active) | -40% | 99% (active) | 84.1% (active) | -44% | 99% (active) | 86.2% (active) | 1% | 99% (active) | 89.8% (active) | -14% | 99% (active) | 89.6% (active) | -21% | 99% (active) | 91% (active) |
| CC(=O)N(C)C1=C(Sc2ccc(C)cc2)C(=O)c2ccccc2C1=O | 95% (active) | 99% (active) | 99.5% (active) | 97% (active) | 100% (active) | 99.7% (active) | 93% (active) | 100% (active) | 99.8% (active) | 83% (active) | 99% (active) | 99.5% (active) | 99% (active) | 99% (active) | 99.6% (active) | 95% (active) | 99% (active) | 99.7% (active) |
| O[Si](O)(c1ccccc1)c1ccccc1 | 13% | 92% (active) | 96.2% (active) | 7% | 92% (active) | 93% (active) | 10% | 92% (active) | 95.8% (active) | 0% | 88% (active) | 90.2% (active) | -2% | 94% (active) | 95.6% (active) | 12% | 95% (active) | 95.8% (active) |
| C/C(=N\NC(=S)NC(C)(C)C)c1ccccn1 | 20% | 99% (active) | 77% (active) | 13% | 99% (active) | 85% (active) | 32% | 99% (active) | 90.5% (active) | 31% | 99% (active) | 89.5% (active) | 18% | 99% (active) | 90.2% (active) | 38% | 98% (active) | 91.2% (active) |
| CCSC(=S)NC(=O)c1ccccc1 | -6% | 27% | 60.2% | 1% | 20% | 21.4% | -2% | 30% | 76.5% (active) | -12% | 28% | 38.1% | -7% | 44% | 17.2% | -3% | 32% | 36.9% |
| CN(/N=C\c1ccc(Cl)cc1)C(c1ccc(Cl)cc1)N(C)/N=C/c1ccc(Cl)cc1 (stereo not given) | -1% | 70% (active) | 29% | 2% | 84% (active) | 9.5% | -3% | 94% (active) | 80.2% (active) | 3% | 67% | 45.5% | -2% | 66% | 16.6% | -3% | 85% (active) | 30.2% |
| [O-][n+]1ccc(Br)c(/C=C/c2ccccc2)c1 | 0% | 20% | 24.1% | -5% | 32% | 18.1% | -2% | 23% | 20% | 0% | 9% | 2.3% | -5% | 9% | 24.6% | 2% | 79% (active) | 56.1% |
| COc1ccc2nc3cc(Cl)ccc3c(NCCCCN(C)C)c2c1 | -2% | 21% | 40.7% | 1% | 18% | 35.8% | -5% | 30% | 37.5% | 5% | 21% | 89.2% (active) | -3% | 18% | 39.6% | 0% | 21% | 31.5% |
